High-throughput results: PubChem, several laboratories
V-ATPase pHluor – alters yeast V-ATPase proton transport | response, % at 10 µM | S. cerevisiae, pHLuorin cytosolic pH fluorescence | AID 504577 | actives 0.37% (n = 350,000); in the data active = response mostly above about 7.3%, no sharp cut-off; inactive = mostly below about 5.4%; also: actives read high
tim10-1 inh – tim10-1 yeast growth inhibition. actives 2.2% (n = 330,000). inhibition, % at 20 µM. AID 463190. S. cerevisiae tim10-1 ts strain growth, BacTiter-Glo, 24 h;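 active = inhibition of at least 40%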;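 also: mutant grown at 25 °C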
PfHsp90 set2 – growth inhibition of yeast expressing Plasmodium Hsp90. inhibition, % at 9.4 µM. AID 504621. S. cerevisiae expressing PfHsp90, BacTiter-Glo ATP, 48 h; yeast lacking PDR1 and PDR3 efflux regulators. actives 0.32% (n = 310,000);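 active = every replicate shows inhibition above about 80%, whatever the replicate mean, limit read from the data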
tim23-1 inh – growth inhibitors of tim23-1 mutant yeast | actives 1.3% (n = 330,000) | inhibition, % at 20 µM | S. cerevisiae tim23-1 growth, BacTiter-Glo luminescence, 24 h;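 active = growth inhibition of the mutant yeast at or above 50%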;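 also: temperature-sensitive mutant grown at 25 °C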
TIM10 inh – inhibits growth of TIM10 yeast strain; actives 1.4% (n = 330,000); S. cerevisiae TIM10 strain growth, BacTiter-Glo luminescence, 24 h; inhibition, % at 10 µM;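 active = inhibition of 40% or more at the single tested concentration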;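 also: wild-type TIM10 isogenic control strain grown at permissive 25 °C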
V-ATPase pH SP – yeast V-ATPase proton transport regulation; shares compounds with V-ATPase pHluor; S. cerevisiae pHLuorin cytosolic pH; response, % at 10 µM; actives 2% (n = 980); AID 602197; in the data active = response above about 24%
Numbers stand for hits. An excerpt weighted towards active compounds, which were near 3.7% of everything screened.

`O=C(CN1CCc2ccccc2C1)Nc1ccccc1N1CCCCCC1` gave V-ATPase pHluor 16, tim10-1 inh inactive, PfHsp90 set2 inactive, tim23-1 inh inactive, TIM10 inh inactive and V-ATPase pH SP inactive.
`CCn1c(=N)n(CC(O)c2ccccc2)c2ccccc21` (stereo not given) gave V-ATPase pHluor 28, tim10-1 inh inactive, PfHsp90 set2 inactive, tim23-1 inh inactive, TIM10 inh inactive and V-ATPase pH SP inactive.
For COc1ccccc1NC(=O)c1ccc[n+]([O-])c1 the results were V-ATPase pHluor inactive, tim10-1 inh inactive, PfHsp90 set2 inactive, tim23-1 inh inactive and TIM10 inh inactive.
Screening CCOc1ccc(-c2nc(CSCC(=O)NC3CC3)c(C)o2)cc1 returned V-ATPase pHluor inactive, tim10-1 inh inactive, PfHsp90 set2 inactive, tim23-1 inh inactive and TIM10 inh inactive.
O=C(c1ccc(CS(=O)c2ccc(Br)cc2)o1)N1CCN(C2CCCCC2)CC1 (stereo not given) was read as V-ATPase pHluor 79 and V-ATPase pH SP inactive.
`CCOC(=O)c1c(C)c(-c2ccccc2)n(CC(=O)NCCCN(CC)CC)c1C` gave V-ATPase pHluor 15, tim10-1 inh inactive, PfHsp90 set2 inactive, tim23-1 inh inactive, TIM10 inh inactive and V-ATPase pH SP inactive.
For O=C(c1ccc(-n2cncn2)c([N+](=O)[O-])c1)N1CCN(S(=O)(=O)c2ccc(Cl)cc2)CC1 the results were V-ATPase pHluor inactive, tim10-1 inh inactive, PfHsp90 set2 inactive, tim23-1 inh inactive and TIM10 inh inactive.
CCOC(=O)Cn1c(=O)c(-c2ccccc2N)nc2ccccc21 was read as V-ATPase pHluor inactive, tim10-1 inh inactive, PfHsp90 set2 inactive, tim23-1 inh inactive, TIM10 inh inactive and V-ATPase pH SP inactive.
For N#Cc1c(N2CCN(c3ccc([N+](=O)[O-])cc3)CC2)[n+](=O)c2ccc(Cl)cc2n1[O-] the results were V-ATPase pHluor inactive and PfHsp90 set2 inactive.
S=c1[nH]nc(C2CCCCC2)n1/N=C/c1ccncc1 was read as V-ATPase pHluor inactive, tim10-1 inh inactive, PfHsp90 set2 inactive, tim23-1 inh inactive and TIM10 inh inactive.
`COc1ccc(/C=C2\C(=O)OCc3cc(OC)c(OC)cc32)cc1OC` gave V-ATPase pHluor inactive, tim10-1 inh inactive, PfHsp90 set2 inactive, tim23-1 inh inactive and TIM10 inh inactive.
For Cc1ccc(S(=O)(=O)/N=C(/Nc2ccc(O)c(C(=O)O)c2)c2ccccc2)cc1 the results were V-ATPase pHluor 12, tim10-1 inh inactive, PfHsp90 set2 inactive, tim23-1 inh inactive, TIM10 inh inactive and V-ATPase pH SP inactive.
N#Cc1c(-c2ccccc2)c(C#N)c2nc3ccccc3n2c1N was read as V-ATPase pHluor 9.1, tim10-1 inh inactive, PfHsp90 set2 inactive, tim23-1 inh inactive, TIM10 inh inactive and V-ATPase pH SP inactive.
COc1ccccc1CN1CC(C(=O)NCc2ccc(SC)cc2)CCC1=O (stereo not given) was read as V-ATPase pHluor inactive, tim10-1 inh inactive, PfHsp90 set2 inactive, tim23-1 inh inactive and TIM10 inh inactive.
Screening CC(C)=C(NC(=O)c1ccccc1Cl)C(=O)NCCc1nc2ccccc2[nH]1 returned V-ATPase pHluor inactive.
Screening CCCCn1c(=O)[nH]c(=O)c2c1nc(-c1ccc(C)c([N+](=O)[O-])c1)n2CC returned V-ATPase pHluor 9.9, tim10-1 inh inactive, tim23-1 inh inactive, TIM10 inh inactive and V-ATPase pH SP inactive.
For O=C(CSc1nc2ccccc2o1)Nc1nc2ccc(Br)cc2s1 the results were V-ATPase pHluor inactive, tim10-1 inh inactive, PfHsp90 set2 inactive, tim23-1 inh inactive and TIM10 inh inactive.
`O=C(NCCCN1CCCC1=O)C(=O)NCC1OCCN1S(=O)(=O)c1cc(F)ccc1F` (stereo not given) gave V-ATPase pHluor inactive.
`CCOC(=O)N=Nc1c(O)n(Cc2ccccc2)c2ccccc12` gave V-ATPase pHluor inactive, tim10-1 inh inactive, PfHsp90 set2 inactive, tim23-1 inh inactive, TIM10 inh inactive and V-ATPase pH SP inactive.
For Cc1ccc(NC(=O)COc2cccnc2[N+](=O)[O-])cc1S(=O)(=O)N1CCCCC1 the results were V-ATPase pHluor 57, tim10-1 inh inactive, PfHsp90 set2 inactive, tim23-1 inh inactive, TIM10 inh inactive and V-ATPase pH SP inactive.
Cc1cc(NC(=O)Nc2cccc(Cl)c2)n(-c2ccccc2)n1 was read as V-ATPase pHluor inactive, tim10-1 inh inactive, PfHsp90 set2 inactive, tim23-1 inh inactive and TIM10 inh inactive.
For O=C(O)C1CCN(C(=O)c2ccc3c(c2)OCO3)CC1 the results were V-ATPase pHluor inactive, tim10-1 inh inactive, PfHsp90 set2 inactive, tim23-1 inh inactive and TIM10 inh inactive.
Screening CN(C)S(=O)(=O)c1ccc(NC(=O)c2ccc(Br)o2)cc1 returned V-ATPase pHluor inactive, tim10-1 inh inactive, PfHsp90 set2 inactive, tim23-1 inh inactive and TIM10 inh inactive.
For COc1ccc(-n2c(C)cc(C(=O)CN3C(=O)NC4(CCCc5sccc54)C3=O)c2C)cc1 (stereo not given) the results were V-ATPase pHluor 10, tim10-1 inh inactive, PfHsp90 set2 inactive, tim23-1 inh inactive, TIM10 inh inactive and V-ATPase pH SP inactive.
`CC1=C(C(=O)Nc2cc(C(=O)NCc3ccccc3)ccc2C)SCCO1` gave V-ATPase pHluor 55 and V-ATPase pH SP inactive.
Screening Cc1ccc2c(c1)C1CC(C)(O2)N(c2cccc(C(=O)NC3CCN(Cc4ccccc4)CC3)c2)C(=O)N1 (stereo not given) returned V-ATPase pHluor inactive, tim10-1 inh inactive, PfHsp90 set2 inactive, tim23-1 inh inactive and TIM10 inh inactive.
Screening Cn1c(=O)c(-c2cc(Br)ccc2N)nc2ccccc21 returned V-ATPase pHluor inactive, tim10-1 inh inactive, PfHsp90 set2 inactive, tim23-1 inh inactive, TIM10 inh inactive and V-ATPase pH SP inactive.
For COC(=O)C1CCN(C(=O)C2CC(=O)N(c3ccc(C)c(Cl)c3)C2)CC1 (stereo not given) the results were V-ATPase pHluor inactive and PfHsp90 set2 inactive.
`O=C(NCc1ccc2c(c1)OCO2)c1cccc(S(=O)(=O)N2CCCC2)c1` gave V-ATPase pHluor inactive, tim10-1 inh inactive, PfHsp90 set2 inactive, tim23-1 inh inactive and TIM10 inh inactive.
Screening O=C(COc1coc(CN2CCCc3ccccc32)cc1=O)Nc1ccc([N+](=O)[O-])cc1 returned V-ATPase pHluor 7.4, tim10-1 inh inactive, PfHsp90 set2 inactive, tim23-1 inh inactive, TIM10 inh inactive and V-ATPase pH SP inactive.
Screening N#C/C(=C\c1ccc2c(c1)OCCO2)C(=O)Nc1nccs1 returned V-ATPase pHluor inactive, tim10-1 inh inactive, PfHsp90 set2 inactive, tim23-1 inh inactive and TIM10 inh inactive.
For COc1ccc2nc(NC(=O)CSc3nc4ccccc4o3)sc2c1 the results were V-ATPase pHluor 12, tim10-1 inh inactive, PfHsp90 set2 inactive, tim23-1 inh inactive, TIM10 inh inactive and V-ATPase pH SP inactive.
Cc1ccc(S(=O)(=O)N2CCN(C(=O)COC(=O)Cc3cccc(C(F)(F)F)c3)CC2)c(C)c1 was read as V-ATPase pHluor inactive, tim10-1 inh inactive, PfHsp90 set2 inactive, tim23-1 inh inactive and TIM10 inh inactive.
